# Assay results reported in PubChem BioAssay.
# Activity calls are given as the source filed them.
# Assay: probe aCHRDL2 binding to arrayed compounds – biochemical, biotinylated probe, 635/667 nm fluorescence, primary screen (AID 1100)
# Conditions: small-molecule microarray, higher = more signal
row,SMILES,composite z-score
1,CCCC=C(CCC)[C@@H](NC(=O)c1ccc(C(F)(F)F)cc1)c1ccccc1,0.622
2,COC(=O)C[C@H]1O[C@]2(C(=O)N(Cc3ccccc3)c3ccc(I)cc32)[C@@H](C)[C@@H]1[Si](C)(C)c1ccc(OC)cc1,0.533
3,CCC(=O)[C@]12O[C@@]3([C@@H]4C(=O)OCC[C@@H]41)N(CC)C(C)=C(C(=O)OC)[C@@H](c1ccccc1)N3C2=O,-0.87
4,COCCOC(=O)N1C(=O)[C@@]2(c3cc(C#CC4=CCCCC4)ccc31)[C@H](c1ccc(O)cc1)N1[C@H](c3ccccc3)[C@H](c3ccccc3)OC(=O)[C@H]1[C@@H]2C(=O)N1CCCCCCC1,0.842
5,O=C(CS)NCCCCCNC(=O)[C@H]1C[C@H]2C(=O)N3CCC[C@H]3C(=O)N2[C@H]1c1ccc(O)cc1,-0.196
6,CSCC[C@@H]1NC(=O)CC=C[C@@H](C)COC(=O)[C@H](CCSC)NC(=O)CC=C[C@@H](C)COC1=O,-0.607
7,COCCOC(=O)N1C(=O)[C@@]2(c3cc(C#CCNC(N)=O)ccc31)[C@H](C(=O)N1CCCCCCC1)[C@H]1C(=O)O[C@H](c3ccccc3)[C@H](c3ccccc3)N1[C@@H]2c1ccccc1OCCO,0.734
8,O=C1O[C@H](c2ccccc2)[C@H](c2ccccc2)N2[C@H]1[C@@H](C(=O)Nc1nc3ccccc3s1)[C@]1(C(=O)Nc3ccc(C#CC4(O)CCCCCC4)cc31)[C@H]2c1ccc(O)cc1,-0.0778
9,CC[C@H]1C2=C3C(CC[C@H]4C(OC)OC[C@](C)([C@@H]34)N(C(=O)OC(C)(C)C)C2)C(CO)C1CO (stereo partly drawn),1.6
10,CC(C)(C)OC(=O)CC[C@@]1(C(=O)NCc2ccccc2)N=C(c2ccc(OCCCO)cc2)O[C@@H]1c1ccccc1,1.31
11,CC(C)[Si](OCC[C@H]1O[C@]2(C(=O)N(Cc3ccccc3)c3ccccc32)[C@@H](C)[C@@H]1[Si](C)(C)O)(C(C)C)C(C)C,-0.0768
12,C[C@H]1COC(=O)[C@H](Cc2ccccc2)NC(=O)[C@@H](C)COC(=O)[C@H](Cc2ccccc2)NC1=O,-0.563
13,COc1ccc([Si](C)(C)[C@H]2[C@H](CC(=O)N3Cc4ccccc4C[C@H]3CO)O[C@@]3(C(=O)N(Cc4cccc(N5CCOC5=O)c4)c4ccccc43)[C@@H]2C)cc1,0.0765
14,CO[C@H]1COC(=O)[C@@H](OCc2ccccc2)C=C[C@H](C)[C@@H](OC)COC(=O)[C@H](OCc2ccccc2)C=C[C@@H]1C,-0.984
15,C=C(COC)C(=O)CC[C@H](OC(=O)c1ccccc1-c1ccccc1C(=O)O)c1cccc(OCCO)c1,-0.462
16,Cc1ccc(S[C@]2(C(=O)O)CC(=O)N(Cc3ccccc3)[C@@H]2c2ccc(CO)cc2)cc1,0.899
17,O=C(O)[C@@H]1Cc2c([nH]c3ccccc23)[C@@H](c2ccccc2)N1,-0.58

# Assay: change in splice reporter luminescence, either direction, cell-based, HEK293, spliceosome inhibition project, primary screen (AID 1101);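 further: HEK293 cells carrying a splicing-competent luciferase reporter gene; test concentration not given here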
# Conditions: HEK293 splicing luciferase reporter, 24 h, higher = more signal, called active from +8 up or from −8 down
row,SMILES,z-score
1,C=CCN1C(=O)[C@@]2(Cc3ccccc3)N=C(c3ccc(OCCCO)cc3)O[C@H]2c2ccccc21,-0.298 (inactive)
2,CC(=O)Nc1ccc([C@H]2[C@H](C)CC[C@H]3C(=O)N4[C@@H](CC[C@@H](C)[C@@H]4c4ccc(NC(C)=O)cc4)C(=O)N32)cc1,0.209 (inactive)
3,COc1cc2c(cc1OC)CN(C(=O)[C@@H]1[C@H]3C(=O)O[C@H](c4ccccc4)[C@H](c4ccccc4)N3[C@H](c3ccccc3OCCO)[C@@]13C(=O)Nc1ccccc13)CC2,-0.239 (inactive)
4,CCOC(=O)C[C@H]1[C@H](OC(=O)Cc2ccc3c(c2)OCO3)[C@@H](NC(=O)c2ccc3ccccc3c2)c2cc(OCCCO)ccc2N1C(=O)Cc1ccc(OC)cc1,-1.83 (inactive)
5,CO[C@@H]1COC(=O)[C@H](C)NC(=O)CC=C[C@@H](C)[C@H](OC)COC(=O)[C@H](C)NC(=O)CC=C[C@H]1C,-0.415 (inactive)
6,CO[C@H]1COC(=O)CC=C[C@H](C)COC(=O)[C@@H](OCc2ccccc2)C=C[C@@H]1C,-1.71 (inactive)
7,CCCC[C@@H]1C[C@H]1[C@@H](NC(=O)c1ccccc1)c1ccccc1C(F)(F)F,-0.261 (inactive)
8,CO[C@@H]1COC(=O)[C@H](C)NC(=O)CC=C[C@@H](C)[C@H](NS(=O)(=O)c2ccc(C)cc2)COC(=O)CC=C[C@@H]1C,-0.373 (inactive)
9,CC(=O)NCCCC[C@@H]1NC(=O)[C@H]2C[C@@H](C(=O)NCCCCCCN(C)C)[C@@H](c3cccc(OCCO)c3)N2C1=O,0.567 (inactive)
10,NC(=O)NCC#Cc1ccc2c(c1)[C@]1(C(=O)N2)[C@H](c2ccccc2OCCO)N2[C@H](c3ccccc3)[C@H](c3ccccc3)OC(=O)[C@H]2[C@@H]1C(=O)N1CCN(c2ncccn2)CC1,0.222 (inactive)
11,C[C@]1(C(=O)NCc2ccccc2)c2ccccc2C(=O)N(Cc2cc(C(F)(F)F)cc(C(F)(F)F)c2)[C@H]1c1ccc(CO)cc1,-1.73 (inactive)
12,C=C(COC)/C(=C/C[C@@H](OC(C)=O)c1cccc(OCCO)c1)c1cc(C(=O)OC)ccc1OC,-0.964 (inactive)
13,COC(=O)[C@H]1[C@@H]2COc3ccccc3[C@H]2N[C@H]1C(=O)OC,-0.685 (inactive)
14,CCc1cccc(NC(=O)O[C@H]2[C@H](OC(=O)Nc3ccccc3)[C@@H](OC(=O)Nc3ccccc3)[C@@H](OC)O[C@@H]2CO)c1,-0.0187 (inactive)
15,C=CCN1C(=O)[C@]2(O[C@H](CCn3cc(CCO)nn3)[C@@H]([Si](C)(C)c3ccc(OC)cc3)[C@@H]2C)c2cc(NC(=O)c3ccc(OC)cc3)ccc21,0.0559 (inactive)
16,C=C(COC)/C(=C/C[C@H](OC(C)=O)c1ccc(OCCO)cc1)c1cnc2ccccc2c1,-1.48 (inactive)
17,[N-]=[N+]=NCc1ccccc1C[C@]1(C(=O)N2CCCCC2)N=C(c2ccc(OCCCO)cc2)O[C@H]1c1ccccc1CN=[N+]=[N-],0.324 (inactive)
18,CO[C@H]1O[C@H](CO)[C@@H](OC(=O)Nc2ccccc2)[C@H](OC(=O)Nc2ccc3c(c2)OCO3)[C@@H]1OC(=O)Nc1ccc2c(c1)OCO2,-0.368 (inactive)

row,SMILES,z-score
1,CCOC(=O)C1=C[C@@H](c2ccccc2)N(S(=O)(=O)c2ccc(C)cc2)[C@H]1c1ccc(F)cc1,-0.162 (inactive)
2,CCCC=C(CCC)[C@@H](NC(=O)c1ccc(C(F)(F)F)cc1)c1ccccc1,-3.52 (inactive)
3,COC(=O)C[C@H]1O[C@]2(C(=O)N(Cc3ccccc3)c3ccc(I)cc32)[C@@H](C)[C@@H]1[Si](C)(C)c1ccc(OC)cc1,-0.853 (inactive)
4,CCC(=O)[C@]12O[C@@]3([C@@H]4C(=O)OCC[C@@H]41)N(CC)C(C)=C(C(=O)OC)[C@@H](c1ccccc1)N3C2=O,-1.9 (inactive)
5,COCCOC(=O)N1C(=O)[C@@]2(c3cc(C#CC4=CCCCC4)ccc31)[C@H](c1ccc(O)cc1)N1[C@H](c3ccccc3)[C@H](c3ccccc3)OC(=O)[C@H]1[C@@H]2C(=O)N1CCCCCCC1,-0.476 (inactive)
6,O=C(CS)NCCCCCNC(=O)[C@H]1C[C@H]2C(=O)N3CCC[C@H]3C(=O)N2[C@H]1c1ccc(O)cc1,-1.45 (inactive)
7,CSCC[C@@H]1NC(=O)CC=C[C@@H](C)COC(=O)[C@H](CCSC)NC(=O)CC=C[C@@H](C)COC1=O,-1.02 (inactive)
8,COCCOC(=O)N1C(=O)[C@@]2(c3cc(C#CCNC(N)=O)ccc31)[C@H](C(=O)N1CCCCCCC1)[C@H]1C(=O)O[C@H](c3ccccc3)[C@H](c3ccccc3)N1[C@@H]2c1ccccc1OCCO,-0.12 (inactive)
9,O=C1O[C@H](c2ccccc2)[C@H](c2ccccc2)N2[C@H]1[C@@H](C(=O)Nc1nc3ccccc3s1)[C@]1(C(=O)Nc3ccc(C#CC4(O)CCCCCC4)cc31)[C@H]2c1ccc(O)cc1,-0.493 (inactive)
10,CC[C@H]1C2=C3C(CC[C@H]4C(OC)OC[C@](C)([C@@H]34)N(C(=O)OC(C)(C)C)C2)C(CO)C1CO (stereo partly drawn),-0.715 (inactive)
11,CC(C)(C)OC(=O)CC[C@@]1(C(=O)NCc2ccccc2)N=C(c2ccc(OCCCO)cc2)O[C@@H]1c1ccccc1,-0.791 (inactive)
12,CC(C)[Si](OCC[C@H]1O[C@]2(C(=O)N(Cc3ccccc3)c3ccccc32)[C@@H](C)[C@@H]1[Si](C)(C)O)(C(C)C)C(C)C,0.467 (inactive)
13,C[C@H]1COC(=O)[C@H](Cc2ccccc2)NC(=O)[C@@H](C)COC(=O)[C@H](Cc2ccccc2)NC1=O,-1.67 (inactive)
14,COc1ccc([Si](C)(C)[C@H]2[C@H](CC(=O)N3Cc4ccccc4C[C@H]3CO)O[C@@]3(C(=O)N(Cc4cccc(N5CCOC5=O)c4)c4ccccc43)[C@@H]2C)cc1,-1.07 (inactive)
15,CO[C@H]1COC(=O)[C@@H](OCc2ccccc2)C=C[C@H](C)[C@@H](OC)COC(=O)[C@H](OCc2ccccc2)C=C[C@@H]1C,-1.8 (inactive)
16,C=C(COC)C(=O)CC[C@H](OC(=O)c1ccccc1-c1ccccc1C(=O)O)c1cccc(OCCO)c1,-3.03 (inactive)
17,Cc1ccc(S[C@]2(C(=O)O)CC(=O)N(Cc3ccccc3)[C@@H]2c2ccc(CO)cc2)cc1,-0.718 (inactive)
18,O=C(O)[C@@H]1Cc2c([nH]c3ccccc23)[C@@H](c2ccccc2)N1,-0.333 (inactive)
